BLM inh: Bloom syndrome helicase (human) inhibition. AID 2528. 350,000 tested, 0.2% active. Potency, µM (doses to about 56.1 µM), inactives show at the highest dose activity change, negative = inhibition, most hits filed as inhibitors. P54132. recombinant BLM DNA unwinding, fluorescence dequenching;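 further: plate controls were vehicle for no effect and no enzyme for full effect; nearly all actives have a fitted effect of over 35% in size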
APE1 inh-1: blocks human APE1 abasic DNA cleavage. 350,000 tested, 0.35% active. P27695. recombinant APE1, TAMRA/BHQ-2 abasic DNA cleavage fluorescence. Potency, µM (highest dose often 65.8 µM), without a hit: at the highest dose activity change, negative = inhibition, hits mostly inhibitors;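 further: plate controls were vehicle for no effect and reference inhibitor for full effect; nearly all actives have a fitted effect of over 55% in size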
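Activity was derived from the fluorescence gain between first and third kinetic reads (60 s intervals, ex 525/em 598 nm) after 50 nM THF-abasic TAMRA/BHQ-2 duplex was added to 0.75 nM APE1 preincubated 15 min with compound.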
Tb PGK inh: blocks T. brucei phosphoglycerate kinase. PGK/GAPDH coupled, Kinase-Glo luminescence, 60 min. Potency, µM (series often up to 57.5 µM), inactives show top-dose activity change, negative = inhibition, most hits filed as inhibitors. 380,000 tested, 0.043% active; further: nearly all actives have a fitted effect of over 60% in size
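Luminescent ATP detection (Kinase-Glo Plus) follows a 60-minute room-temperature incubation, with wells lacking PGK as controls. Buffer: 100 mM TEA (pH 7.6), 5 mM MgCl2, 0.01% Tween-20. Coupling enzyme GAPDH (100 nM final) supplies unstable 1,3-BPG in-well.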
RECQ1 inh: RECQ1 (human) helicase inhibition. P46063. RECQ1 DNA unwinding, red fluorescence kinetic read. Potency, µM (series often up to 57.3 µM), inactives show at the top dose activity, negative = inhibition, hits mostly inhibitors. 240,000 tested, 0.54% active;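 further: plate controls were vehicle for no effect and no enzyme for full effect; nearly all actives have a fitted effect of over 30% in size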
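50 nM RECQ1T1 preincubated 15 min with compound in Tris pH 8.0 buffer with MgCl2, DTT, Tween-20 and 2.5 ug/ml poly(dI-dC); started with 200 nM TAMRA/BHQ-2 forked duplex and 2 mM ATP. Unwinding read as fluorescence (525/598 nm), two reads 2 h apart.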
FEN1 inhibitor: blocks human flap endonuclease 1; P39748; Recombinant FEN1 flap cleavage, fluorescence, 15 min; Potency, µM (series often up to 114 µM), inactives show top-dose activity change, negative = inhibition, hits mostly inhibitors; AID 588795; 390,000 tested, 0.35% active; further: nearly all actives have a fitted effect of over 65% in size
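In this screen, 50 nM flap DNA substrate was added to 10 nM FEN1 pretreated with compound for 15 min at room temperature; cleavage was followed with reads at 0 and 15 min, and Hill fitting gave concentration–response parameters.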
DNA dye displace: displaces fluorescent dye from DNA, flagging APE1 artifacts. shares compounds with APE1 inh-1. DNA fluorescent dye displacement counterscreen, fluorescence. AID 2564. Potency, µM (highest dose often 28.5 µM), without a hit: top-dose activity change, negative = inhibition, usual class: inhibitors. 480 tested, 7% active;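 further: loss of thiazole orange fluorescence as the dye is displaced from duplex DNA; 0% = ThO with dsDNA and no compound and -100% = ThO without dsDNA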
Endo IV inh: blocks E. coli endonuclease IV DNA cleavage. shares compounds with APE1 inh-1. 560 tested, 4% active. E. coli Endo IV, fluorogenic AP-site DNA cleavage. Potency, µM (highest dose often 27.1 µM), without a hit: at the top dose activity change, negative = inhibition, actives largely listed as inhibitors;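 further: plate controls were uninhibited enzyme wells for no effect and no enzyme buffer wells for full effect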
APE1 inh-2: APE1 (human) endonuclease inhibition, confirmation; shares compounds with APE1 inh-1; purified APE1, fluorogenic abasic-site DNA cleavage; Potency, µM (top dose mostly 57.1 µM), for the others: at the top dose activity change, negative = inhibition, hits mostly inhibitors; 750 tested, 44% active; AID 2572; further: nearly all actives have a fitted effect of over 30% in size
APE1 FP inh: displaces DNA from human APE1 in FP assay | shares compounds with APE1 inh-1 | APE1 binding to TAMRA-labelled double-stranded DNA, fluorescence polarization displacement | Potency, µM (top dose mostly 28.5 µM), for the others: top-dose activity, negative = inhibition, usual class: inhibitors | 480 tested, 7% active
Starred values were filed as active, the others as inactive; ! = a repeat was not active; [ ] = dose if it differs, or a comment. Most compounds without a hit are left out; they make up all but 0.74% or so of the library. The call rests on the fitted dose curve; in most records, active means well fitted curve in the direction sought with a large enough effect; inconclusive means small, poorly fitted or top-dose-only effect, or another doubt; inactive means no such curve, though single readings can be large; an effect the other way counts as inactive or inconclusive. Unless noted, on the % scale 0 is the no-effect control and ±100 the full control effect; potency means the concentration at half of the fitted maximal effect.

`O=C(Nc1ccc2c3c(cccc13)CC2)c1cccc([N+](=O)[O-])c1` gave BLM inh -1%, APE1 inh-1 1%, Tb PGK inh inactive, RECQ1 inh -4% and FEN1 inhibitor 1%.
O=C(CSc1nnnn1-c1ccccc1)NC(=O)NCc1ccco1 was read as BLM inh -17%, APE1 inh-1 28µM*, Tb PGK inh -3%, RECQ1 inh -23%, FEN1 inhibitor -7%, DNA dye displace inconclusive, Endo IV inh 4%, APE1 inh-2 inconclusive and APE1 FP inh inconclusive.
`COc1cc(CC2COC(c3ccc(O)c(OC)c3)C2COC(C)=O)ccc1O` (stereo not given) gave BLM inh 25µM*, APE1 inh-1 4µM*, Tb PGK inh inconclusive, RECQ1 inh 25µM*, FEN1 inhibitor 56µM*, DNA dye displace 1%, Endo IV inh 3%, APE1 inh-2 10µM* and APE1 FP inh -9%.
For O=C(O)c1cc2cc(F)ccc2[nH]1 the results were BLM inh -2%, APE1 inh-1 -3%, Tb PGK inh -7%, RECQ1 inh 1%, FEN1 inhibitor 2% and APE1 inh-2 inconclusive.
`CCOc1cc(/C=C2\C(=O)N(c3ccc(C(N)=O)cc3)N=C2C)ccc1OC(=O)c1cccs1` gave BLM inh -17%, APE1 inh-1 28µM*, Tb PGK inh -8%, RECQ1 inh -1%, FEN1 inhibitor -2%, DNA dye displace inconclusive, Endo IV inh -10%, APE1 inh-2 -7%[24.4 µM] and APE1 FP inh -6%.
Screening Cc1cccc(NC(=O)CN2C(=O)N/C(=C\c3cccn3-c3cccc(C(=O)O)c3)C2=O)c1 returned BLM inh -5%, APE1 inh-1 inconclusive, Tb PGK inh -6%, RECQ1 inh inactive, FEN1 inhibitor inconclusive, DNA dye displace -1%, Endo IV inh 9%, APE1 inh-2 inconclusive and APE1 FP inh 2%.
For Clc1ccccc1-c1nc(NCc2cccs2)c2ccccc2n1 the results were BLM inh -25%, APE1 inh-1 7.9µM*, RECQ1 inh -26%, DNA dye displace inconclusive, Endo IV inh -87%[57.1 µM], APE1 inh-2 16µM* and APE1 FP inh 38%[57.1 µM].
For C#CCOCCOCCOCCNc1nc(N2CCN(C(=O)CCCCCCCCCCNC(=O)[C@H](CCCCN)n3cc(CCCC(=O)O)nn3)CC2)nc(N2CCN(C(=O)CCCCCCCCCCNC(=O)[C@H](CCCCN)n3cc(CCCC(=O)O)nn3)CC2)n1 the results were APE1 inh-1 5%, Tb PGK inh -5% and FEN1 inhibitor 5%.
For O=c1cc(-c2ccc(O)cc2)oc2c(O)c(O)c(O)c(O)c12 the results were BLM inh 10µM*, APE1 inh-1 4.5µM*, Tb PGK inh 4.5µM*, RECQ1 inh 13µM*, FEN1 inhibitor 20µM*, DNA dye displace -14%, Endo IV inh 6%, APE1 inh-2 0.5µM* and APE1 FP inh 12%.
For CN(C)C(=O)c1cn(CCC#N)nc1-c1ccc2ccccc2c1 the results were BLM inh 2%, APE1 inh-1 10%, Tb PGK inh inactive and FEN1 inhibitor 8%.
For Cc1cc(O)c(C=O)c2c1C(=O)Oc1c(COC(=O)/C=C/C(=O)O)c(O)c(C(=O)O)c(C)c1O2 the results were BLM inh 18%, APE1 inh-1 1.3µM*, RECQ1 inh 4µM*, Endo IV inh -21%[57.1 µM] and APE1 inh-2 11µM*.
Cc1cc(C)nc(N2N=C(CSc3ccc(Cl)cc3)CC2=O)n1 was read as BLM inh 0%, APE1 inh-1 2.8µM*, Tb PGK inh inactive, RECQ1 inh -6%, FEN1 inhibitor -13%, DNA dye displace -10%, Endo IV inh -1%, APE1 inh-2 inconclusive and APE1 FP inh -3%.
`Cc1cc(C(=O)N/N=C/c2ccc(O)c(O)c2O)c(C)n1-c1ccccc1` gave BLM inh -7%, APE1 inh-1 4.5µM*, Tb PGK inh -8%, RECQ1 inh -1%, FEN1 inhibitor -29%, DNA dye displace -10%, Endo IV inh 30%, APE1 inh-2 inconclusive and APE1 FP inh -87%.
Cc1ccc(C(C#N)c2ccc3c(C(F)(F)F)cc(C(F)(F)F)nc3n2)cc1 (stereo not given) was read as BLM inh -9%, APE1 inh-1 1%, Tb PGK inh 0%, RECQ1 inh -2% and FEN1 inhibitor 6%.
For Cn1cccc1/C=N\NC(=O)C1COc2ccc(C(C)(C)C)cc2O1 (stereo not given) the results were BLM inh -13%, APE1 inh-1 -27%, Tb PGK inh -11% and FEN1 inhibitor -3%.
CCOC(=O)[C@H](CCc1ccccc1)N[C@@H](C)C(=O)N1CCC[C@H]1C(=O)O was read as BLM inh -9%, APE1 inh-1 0.063µM*!, Tb PGK inh 0%, RECQ1 inh -7%, FEN1 inhibitor 11%, DNA dye displace -2%[57.1 µM], Endo IV inh 25%[57.1 µM], APE1 inh-2 6% and APE1 FP inh 5%[57.1 µM].
`Cc1cc(O)c(/C=N/c2ccccn2)c(=O)o1` gave BLM inh 3%, APE1 inh-1 -8%, Tb PGK inh -10%, RECQ1 inh inconclusive and FEN1 inhibitor 14%.
`Cc1cc(C)n(CC(=O)N/N=C/c2cc([N+](=O)[O-])ccc2O)n1` gave BLM inh -10%, APE1 inh-1 inconclusive, Tb PGK inh inactive, RECQ1 inh 2% and FEN1 inhibitor 1%.
For CC(C)c1ccc(NC(=O)N2c3ccccc3Sc3ccccc32)cc1 the results were BLM inh -1%, Tb PGK inh 1% and FEN1 inhibitor 2%.
For COc1ccc(O[C@H]2C=C[C@@H](c3ccccc3)O[C@H]2COC(=O)CC/C(C)=N\O[C@@H](C)CN2CCCCc3nc(C)c(C)cc32)cc1 the results were BLM inh -7%[12.4 µM], APE1 inh-1 15%[12.4 µM] and RECQ1 inh inactive[11.5 µM].
